LMP1 NFkB inh – reduces LMP1-driven NF-kappaB luciferase signal; LMP1-induced NF-kappaB luciferase reporter cells, luminescence; inhibition, % at 12.5 µM; 350,000 compounds, 0.69% hits; in the data active = inhibition above about 41%;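 also: 0% = neutral control wells and 100% = reference inhibitor control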
PAX8 inh HTS – lowers PAX8-driven luciferase in RMG-I cells; inhibition, % at 12.6 µM; 360,000 compounds, 1.2% hits; RMG-I TPO-luciferase reporter, SteadyGlo, 24 h;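 active = mean replicate inhibition at least 60% with every replicate also reaching 60%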;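 also: luciferase light reporting Pax8 driven TPO promoter activity; plate controls were median of neutral control wells for no effect and mitoxantrone controls for full effect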
LGR2 antag – inhibitors of bursicon-induced Drosophila LGR2 receptor cAMP signaling; 380,000 compounds, 0.35% hits; inhibition, % at 9.99 µM; HEK293 LGR2, CRE-luciferase, bursicon-stimulated, 4 h; AID 720647;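 active = drop in luminescence signal, shown as inhibition above about 50% in the replicate tests, limit read from the data, passing the limit was not always enough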;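 also: agonist challenge used bursicon conditioned medium at about half maximal strength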
TWEAK Fn14 block – TWEAK-Fn14 signaling inhibition; TWEAK-stimulated Fn14 reporter cells, luciferase luminescence, 8 h; inhibition, % at 10 µM; 360,000 compounds, 2% hits; AID 1159606; in the data active = inhibition above about 50%
EWS-Fli inh – EWS/Fli transcriptional activity inhibition. A673 NR0B1-luciferase reporter, viability-normalised. 350,000 compounds, 0.67% hits. inhibition, % at 12.6 µM;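 active = mean inhibition of at least 50% after viability correction, with every replicate also passing that limit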;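 also: firefly luciferase signal divided by Alamar Blue viability fluorescence both relative to DMSO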
TROY NFkB inh – inhibitors of TROY-dependent NF-kB signaling | Q293 LMP1-TROYcd NF-kB luciferase reporter, 4 h | inhibition, % at 10 µM | 360,000 compounds, 0.98% hits;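 active = compounds whose plate-normalised and pattern-corrected inhibition of the luciferase reporter signal at the single screening dose is 50% or more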
An asterisk follows results filed as active; ? = inconclusive; · = no result shown; ! = not active in a repeat. This is a sample that favours compounds with a hit; in the whole collection about 3.1% have one here.

SMILES | LMP1 NFkB inh | PAX8 inh HTS | LGR2 antag | TWEAK Fn14 block | EWS-Fli inh | TROY NFkB inh
C[C@@H]1CN([C@@H](C)CO)C(=O)c2cc(N(C)C)ccc2O[C@@H]1CN(C)C(=O)NC1CCCCC1 | · | -16 | -8 | · | · | ·
Cc1ccccc1Cn1c(O)c(N=NC(=S)Nc2ccccc2F)c2ccccc21 | 44* | 25 | 20 | -8 | 28 | -16
C[C@H](CO)N1C[C@H](C)[C@H](CN(C)S(=O)(=O)c2ccccc2)Oc2ccc(NC(=O)Nc3ccc(C(F)(F)F)cc3)cc2CC1=O | · | 16 | 10 | · | 61* | ·
c1cnc2c(-c3cccc4nccn34)cccc2c1 | · | -3 | -2 | -14 | -2 | -17
C[C@H]1CN([C@@H](C)CO)C(=O)Cc2cc(NC(=O)Nc3ccc(F)cc3)ccc2O[C@H]1CN(C)S(=O)(=O)c1cccs1 | · | 47 | -4 | · | -5 | ·
CCc1cc(C(=O)Nc2ncccc2O)sc1C | 47* | -7 | 31 | 45 | · | 28
N=C(N)SCP(=O)(c1ccccc1)c1ccccc1 | 54* | 8 | -7 | 9 | -2 | 12
Cc1ccc(NC(=O)NC2=N/C(=C(/C#N)C(=O)N3CCCC3)c3ccccc32)cc1 | -14 | -96 | · | 15 | · | -38
O=C1/C(=C/N(C(=O)c2ccco2)c2ccc(Br)cc2)Sc2ccccc21 | -12 | · | · | 87* | · | 65*
COc1ccc(CN2C3CCCC2CC(NC(=O)Nc2ccccc2)C3)cc1 (stereo not drawn) | -5 | -1 | · | 2 | · | -5
O=C(C[C@@H]1CC[C@H]2[C@@H](COC[C@@H](O)CN2CC2CCCC2)O1)NCC1CC1 | · | · | 12 | · | 35 | ·
CC(C)NC(=O)Nc1ccc2c(c1)C(=O)N([C@@H](C)CO)C[C@@H](C)[C@H](CN(C)C(=O)c1ccncc1)OCCCC[C@@H](C)O2 | · | -18 | -9 | · | · | ·
CC(C)c1ccc2oc(-c3ccc(N)cc3)nc2c1 | 16 | · | · | 81* | · | 38
O=C(c1cc(-c2ccncc2)nc2ccc(Br)cc12)N1CCN(c2ccccn2)CC1 | -1 | · | · | 42 | · | 13
COc1ccc(-c2cc3nc(CCl)[nH]c(=O)c3s2)cc1 | 49* | 17 | 68* | 63* | 35 | -2
CCCN(CCC)CCNC(=O)CN1C(=O)COc2ccc(S(=O)(=O)N3CCOCC3)cc21 | -7 | 1 | -23 | 16 | -2 | 4
COc1cccc(-c2ccc([C@@H]3[C@H](CO)N4CCCCN(S(=O)(=O)c5cn(C)cn5)C[C@@H]34)cc2)c1 | · | -8 | 0 | · | -7 | ·
O=C(O)C[C@H]1C[C@@H]2c3cc(NC(=O)C4CCOCC4)ccc3O[C@@H]2[C@H](CO)O1 | · | -11 | -23 | · | · | ·
c1ccc(-c2cn3nc(-c4ccccc4)sc3n2)cc1 | 9 | · | · | 86* | · | 61*
COc1ccc(NS(=O)(=O)c2ccc(N3CCCC3)c(NC(=S)Nc3ccc(SC(F)F)cc3)c2)cc1 | 9 | 101* | -6 | 14 | 3 | -14
N#C/C(=N\Nc1ccc(S(=O)(=O)N2CCc3ccccc32)cc1)C(N)=S | 5 | -6 | 10 | 58* | 21 | 72*
COc1ccccc1-c1cc(C(=O)Nc2cccnc2Cl)no1 | -11 | -12 | 10 | -22 | -10 | -18
Cc1ccc(-c2cnc3ccccc3n2)cc1C | 12 | -53 | 19 | 73* | ? | 12
O=C(CN1CCCc2ccccc21)N1CCc2ccccc21 | -9 | 38 | -6 | 0 | 0 | -18
O=C(CCl)Nc1ccccc1Sc1ccc(Cl)cc1 | 11 | · | · | 88* | · | -15
SMILES | LMP1 NFkB inh | PAX8 inh HTS | LGR2 antag | TWEAK Fn14 block | EWS-Fli inh | TROY NFkB inh
COc1cc(NC(=O)CN2C(=O)CN(C)C2=O)c(C)cc1[N+](=O)[O-] | -1 | 1 | -16 | -12 | 10 | -3
CC(=O)Nc1cccc(-c2ccnc3c2CC(C(=O)NCCc2ccccc2)O3)c1 (stereo not drawn) | · | 43 | -7 | 27 | 55* | 15
COc1cc(/C=N/n2cnnc2)ccc1OC(=O)c1ccncc1 | -7 | -11 | · | 0 | · | 63*
CNC(=O)C[C@@H]1CC[C@H]2[C@@H](COc3ccc(NC(=O)Nc4cccc(C)c4)cc3C(=O)N2C)O1 | · | 0 | -5 | · | -13 | ·
COc1ccc(CN=C(C)c2c(C(F)(F)F)[nH]n(-c3nc4ccccc4s3)c2=O)cc1 | -27 | · | · | 58* | · | -34
COc1ccc2nc(C)cc(N/N=C/c3ccc(F)cc3)c2c1 | -7 | 33 | 69* | -347 | 71* | -70
